# According to ChEMBL document CHEMBL4513216, “Probing the Open Global Health Chemical Diversity Library for Multistage-Active Starting Points for Next-Generation Antimalarials” (ACS Infect Dis, 2020):
# Hit rate of the full screen: of about 69,000 compounds, about 8,600 (12%) showed an effect of 50% or more. The full list was thinned out, with strong results kept by preference.
# System: Plasmodium berghei
# Assay: Screen against P. berghei liver stage (PbLuc), transformed with Luciferase, at 10uM
# Format: functional, HepG2
# Conditions: tested at 10 uM
row,Structure (SMILES),INHIBITION [%]
1,Cc1cnc(-c2nc(C3CCN(C(=O)Cc4ccsc4)CC3)no2)cn1,2.71
2,CCOC(=O)C1CCCN(Cc2cc(C#N)n(C)c2C)C1 (stereo unspecified),24.7
3,Cc1ccc2c(c1)OC(C)CN2C(=O)CCc1cscn1 (stereo unspecified),9.04
4,O=S(=O)(c1cccc(F)c1)N1CCCCC1c1ccn[nH]1 (stereo unspecified),27.8
5,CCn1ncc(CN2CCCC(C(=O)c3ccc(Cl)cc3)C2)c1C (stereo unspecified),18.5
6,Cc1nc(C2CCCN2C(=O)CCc2ccc(F)cc2)ncc1C(N)=O (stereo unspecified),43.6
7,NC(=O)CN1CCC(C(=O)NCCn2cc(Cl)cn2)CC1,61
8,COc1ccccc1C(C)CC(=O)N1CCCS1(=O)=O (stereo unspecified),-6.7
9,COc1c(CNCc2ccc(S(C)(=O)=O)cc2)c(C)nn1C,-31.8
10,O=C(Cc1ccsc1)N1C[C@@H]2COC[C@]2(COCc2cccnc2)C1,30.3
11,Cc1cccc(CO[C@@H]2CC[C@H]3[C@H]2OCCN3Cc2cc(C)on2)n1,-46.8
12,CC(C)N1c2sc(-c3ccsc3)nc2CC1C(=O)NC1CCCC1 (stereo unspecified),47.5
13,COCCN1CCC(NC(=O)C/C=C/c2ccc(C(C)C)cc2)CC1,61.1
14,CC(=O)N1CCC2(CCN(C(=O)c3ccc(Cl)c(C(F)(F)F)c3)CC2)C1,51.2
15,CCS(=O)(=O)N1CCCn2nnc(CNC(C)=O)c2C1,52.1
16,CN1CC(=O)N(C2CCC2)Cc2c(NC3CCNCC3)ncnc21,20.9
17,COc1cc(CNCCc2nc(C)cs2)cc2c1OCCO2,31
18,O=C(c1scc2c1OCCO2)N1CCOC(Cc2ccc(F)cc2)C1 (stereo unspecified),0.72
19,Cc1nn(C)c(N(C)C)c1CNCCC(=O)NC1CCCCC1,49.8
20,CC(C)[C@@H]1CN(c2ncc(F)cn2)C[C@H]1NS(=O)(=O)N(C)C,41.7
21,CCc1n[nH]c(C2CN(C(=O)CCOCC(F)(F)F)CCO2)n1 (stereo unspecified),1.45
22,Cc1cc(N2CCCC(N(C)C)C2)n2nc(C)cc2n1 (stereo unspecified),-1.16

row,Structure (SMILES),INHIBITION [%]
1,Cc1ccc(C(=O)Nc2cn[nH]c2)cc1,31.005
2,O=C(Cc1c(F)cccc1Cl)N1CCC(Nc2cccnn2)CC1,-8.225
3,CCOc1ccccc1C(CC(=O)Nc1ccncc1)NC(C)=O (stereo unspecified),26.9
4,Cc1cnn(CC2CCCCN2CC(=O)Nc2cccnc2)c1 (stereo unspecified),33.4
5,O=C(c1ccco1)N1CCOCC2(C1)CN(c1cccnc1)C(=O)CO2 (stereo unspecified),3.58
6,CSc1nc(N)c2c(n1)N=C1COC(=O)C1C2c1cccc(O)c1 (stereo unspecified),25.1
7,CC1CCN(C(=O)c2sccc2-n2cnnn2)CC1,20.3
8,COCC(=O)N1CCOC(c2cccc(-c3cncnc3)n2)C1 (stereo unspecified),38.2
9,Fc1ccc(CN2CCC3(CC2)CN(c2ccccn2)CCO3)cc1,79.1
10,CCc1cc(=O)[nH]c(-c2ccc(NC(C)CN3CCOCC3)nc2)n1 (stereo unspecified),-33.9
11,CC[C@H]1CN(C(=O)c2cccc(-n3cnnc3)n2)CC[C@@]1(C)O,-0.71
12,c1cnc(N2CCO[C@@H]3CN(Cc4ccoc4)C[C@@H]3C2)nc1,33.5
13,CN(CCSc1nncn1CC(F)(F)F)c1ccccc1,-31.4
14,CCS(=O)(=O)N1CC[C@@H]2[C@H](CC1)N(CC(C)C)CCS2(=O)=O,-34.6
15,Cn1nc(C2CCN(C(=O)CCN3CCOCC3)CC2)c2cccnc21,32.8
16,Cc1c(C(=O)N2CCC(N3CCCCC3)CC2)n(C)c2ccc(Cl)cc12,69.3
17,Cc1ccc(C(=O)NCCCNc2ccc(C(F)(F)F)cn2)cc1,51.85
18,O=C(O)CCc1cccc(C2CCCN2Cc2ccc(F)c(F)c2)n1 (stereo unspecified),58
19,O=C(Cc1csc(-c2ccccc2)n1)N[C@@H](C(=O)O)c1ccccc1,-3.11
20,CCS(=O)(=O)N1CCN(Cc2ccncc2)c2nc(C)ccc2C1,48.6
21,CCN(CC)c1ncc(Cl)c(C(=O)NC2CCC(O)CC2)n1 (stereo unspecified),60.1
22,CN1CCCC(Cc2cncc(C(=O)NC3CC3)c2)C1 (stereo unspecified),8.72

row,Structure (SMILES),INHIBITION [%]
1,CN(CCO)CC1COCCN1C(=O)CCC1CCCC1 (stereo unspecified),39.3
2,c1ncc2c(n1)CN(c1ncnc3[nH]ccc13)CC2,32.7
3,CCOC(=O)c1cnn(-c2cc(Oc3cc(C)ccc3C)ncn2)c1N,18.6
4,CC1(C)CC(CN2CCC3(CCC(=O)N(C4CCC4)C3)CC2)CCO1 (stereo unspecified),6.27
5,O=C(c1cnn[nH]1)N1CCCC1c1nc2cc(F)ccc2[nH]1 (stereo unspecified),11.8
6,COc1ccc(CNc2cc3[nH]c(O)nc3cc2C)cc1,29.1
7,C=C(Br)CN(C)C1CCN(CCc2ccccn2)CC1,-9.37
8,Cc1noc(O)c1Cc1ccc2ccccc2c1,-26.2
9,Cc1cc2[nH]c(=O)c(=O)[nH]c2cc1S(=O)(=O)NC1CCCCC1,-27.7
10,CCOCCC(=O)N1CCCC(c2cc(C(F)(F)F)[nH]n2)C1 (stereo unspecified),7.97
11,CC(C)Nc1nc2c(s1)C(=O)CN(C)C2,35.2
12,CC(C)(C)SCCN1CC(=O)N2CC[C@@H](O)C[C@H]2C1=O,11.265
13,CCC(=O)NC1CCCN(C(=O)c2ccc(OCC3CC3)nc2)C1 (stereo unspecified),78.8
14,CCn1cnnc1CNC(=O)NC(C)C(C)C (stereo unspecified),10
15,C=C1C(C)(C)[C@@H]2CC[C@]1(C(=O)N1CCC(n3cc(CO)nn3)CC1)C2,54.5
16,CO[C@@H]1CCC[C@@H](N(C)C(=O)c2cn3cc(C)ccc3n2)[C@H]1O,-11.125
17,Cn1ccnc1CN1CCCC(Cc2ccnc3ccncc23)CC1 (stereo unspecified),29.3
18,COc1cccc(N2CCC(CNc3cc(C)nc4ncnn34)C2)c1 (stereo unspecified),65.5
19,Cc1nc(N2CCCCC2)ncc1-c1cc(O)nc(N2CCCCC2)n1,25.1
20,NC(=O)C1CCN(C(=O)CCCc2nnc(-c3ccccc3)o2)C1 (stereo unspecified),14.4
21,Cc1sc2nc(CCN)nc(N(CCN(C)C)CC3CCCO3)c2c1C (stereo unspecified),51.3
22,Cc1cn[nH]c1C1COCCN1C(=O)c1ccc2c(c1)CCCC2 (stereo unspecified),-6.88

row,Structure (SMILES),INHIBITION [%]
1,CCNC(=O)C(C)NC(=O)Nc1ccccc1Cl (stereo unspecified),62.9
2,COC(=O)CN1CCSC(c2ccccc2)C1 (stereo unspecified),48.2
3,O=C(C[C@@H]1COC[C@H]2CN(CC3CCOCC3)C[C@@H]12)N1CCCCO1,76.4
4,COCC1CC2(CCN(Cc3cccc(C#N)c3)CC2)CN1C(C)C (stereo unspecified),-11.2
5,Fc1ccccc1CN1CCC(c2n[nH]c(C3CC3)n2)CC1,-5.92
6,O=C1COc2ccc(Cl)cc2CN1CC1CC1,-8.66
7,Cc1noc(COCC(=O)Nc2cc(C)c(Br)cn2)n1,-21.8
8,COCCNc1nnc(-c2ccc(C)nc2)s1,-74.5
9,Cc1ccccc1S(=O)(=O)NC(=O)C1(c2ccccc2)CCC1,35.2
10,CNc1ncc(CN(C)C(=O)c2cccc(Cn3cccn3)c2)cn1,18.5
11,CCCn1cc(C(=O)NCc2nnc(-c3ccc(C)nc3)o2)c(C)n1,14.6
12,Cc1cccnc1C(=O)N1CCC(Cc2cnc3[nH]ccc3c2)CC1,44.8
13,c1cc(-c2nnc(C3CCCN(CC4CCCCC4)C3)o2)ccn1 (stereo unspecified),38.8
14,COc1ccc(C(=O)NCC(c2cccn2C)N2CCCC2)cc1OC (stereo unspecified),52.4
15,Cc1cc2c(=O)n3c(nc2s1)CCN(C(=O)c1ccnn1C(C)C)CC3,11.1
16,CC(C)S(=O)(=O)N1CCC(c2cc3n(n2)[C@@H](C(F)(F)F)C[C@@H](C)N3)C1 (stereo partly specified),27.3
17,Cc1cccc(CN2C(=O)CC[C@@H]3[C@H]2CCN3Cc2ccc(F)cc2)n1,69.5
18,Cc1ccc(=O)n(CC2(O)CCN(Cc3cccs3)CC2)n1,-20.2
19,CNc1ccc(Cl)cc1C(=O)N1CCC(Cn2cc(CN)nn2)CC1,21.2
20,Cc1ccccc1NC(=O)N1CC[C@@H]2CN(C)S(=O)(=O)[C@@H]2CC1,-6.05
21,CC(=O)Cn1nc(-c2ccccc2F)ccc1=O,64.2
22,CCCS(=O)(=O)N1C[C@@H]2C[C@H](C(=O)N3CCOCC3)[C@H](C1)O2,-19.6

row,Structure (SMILES),INHIBITION [%]
1,O=S1(=O)CCC(S(=O)(=O)c2cccc(S(=O)(=O)N3CCCCCC3)c2)C1 (stereo unspecified),50.2
2,Cc1nc(N2CCC(C)CC2)ncc1-c1cc(O)nc(N2CCCC2)n1,53.2
3,Cc1nc[nH]c1CN1CCN(C2CCOCC2)CC(C(N)=O)C1 (stereo unspecified),7.52
4,Cn1c(Cn2ccnc2)nnc1C1CCN(C(=O)c2ccccn2)CC1,5.41
5,COc1ccc(CCC2CCCN(C(=O)c3cnc(N)nc3C)C2)cc1 (stereo unspecified),34.9
6,O=C(NCCCNc1ccc(C(F)(F)F)cn1)c1ccc(F)cc1F,-23.9
7,COc1ccc(N(C)C(=O)c2cccc(S(C)(=O)=O)c2)cn1,40.7
8,CC(=O)Nc1ccc(C(=O)NCCCn2cccc2)cc1,18.7
9,OC(CN1CCN(CCOCC(F)(F)F)CC1)c1ccccc1 (stereo unspecified),56.9
10,CN(Cc1cccc(OC(F)(F)F)c1)C(=O)c1ccncc1F,39.4
11,Cn1nc(COCC2CC2)c2c1CN(C(=O)c1ccno1)CC2,8.85
12,CCn1c(NCc2ccccc2)nc2c(C)nn(C)c2c1=O,33.3
13,Cc1nc(CN2CCCN(CC(=O)N(C)CCC#N)CC2)no1,36.5
14,Cc1ccc(N2CC3(COCCN(Cc4nccs4)C3)OCC2=O)s1 (stereo unspecified),-17
15,COc1ccc(CN(C)[C@@H]2CN(C(=O)c3ccnn3C)C[C@H]2O)cc1,-55
16,Cc1nn(CC(C)C)c(N(C)C)c1CNCCS(C)(=O)=O,26.4
17,CC(C)CN1CC2(CCN(C(=O)C3CNC(=O)N3)CC2)CC1=O (stereo unspecified),53
18,CCc1ncc(CN(C)C2CCN(C(C)C)CC2)cn1,-27.1
